Test results published in PubChem BioAssay (Tox21).
Values joined by “and” are separate entries in the source; they are usually repeats but may differ in a detail not shown here. Equal values may be shown once. Records with an inconclusive call do not appear. A structure can be active in one record and inactive in another. Active and inactive are the calls of the source. Unless noted, the call rests on the fitted dose curve; in most records, active means well fitted curve in the direction sought with a large enough effect in the repeat runs; inconclusive means weak or mixed curves; inactive means no such curve, though single readings can be large; an effect the other way counts as inactive or inconclusive.

Experiments:
[1] = qHTS assay to identify small molecule agonists of the androgen receptor (AR) signaling pathway in the presence of an antagonist - cell viability counter screen (AID 1259379); further: nearly all actives have a fitted effect of over 25% in size; further: potency means the concentration at half of the fitted maximal effect
Outline: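 Viability counter screen: CellTiter-Fluor fluorescence, measured in the same wells as the luciferase read-out. MDA-kb2 cells, 3,000/well, with nilutamide at 3.0uM final and compounds at 15 concentrations, 16 hr at 37C, 0% CO2.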

[2] = qHTS assay to identify small molecule antagonists of the estrogen receptor beta (ER-beta) signaling pathway - cell viability counter screen (AID 1259382); further: nearly all actives have a fitted effect of over 55% in size; further: potency means the concentration at half of the fitted maximal effect
Outline: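 Luminescent ATP read-out (CellTiter-Glo, 30 min, RT) taken in the same wells as the bla reporter assay. HEK293T ER-beta-UAS-bla cells in 2% charcoal-stripped FBS were exposed to compounds with 1nM E2 for 16 hr at 37C.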

[3] = target: Estrogen receptor (Homo sapiens) (UniProt P03372); test: qHTS assay to identify small molecule agonists of the estrogen receptor alpha (ER-alpha) signaling pathway in the presence of an antagonist (AID 1259383; calls by dose curve; further: nearly all actives have a fitted effect of over 15% in size; further: potency means the concentration at half of the fitted maximal effect; on activation: top concentration of the series differs between compounds)
Outline: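 Luciferase luminescence (ONE-Glo, 30min at room temperature) measured in VM7Luc4E2 cells after 22hr compound exposure at 15 concentrations, with 10.0nM ICI-182,780 final present; cells express endogenous ER-alpha and carry four EREs upstream of luciferase.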

[4] = qHTS assay to identify small molecule agonists or antagonists of the thyroid stimulating hormone receptor (TSHR) signaling pathway - wild type cell line counter screen (AID 1259384; calls by dose curve)
Outline: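 Wild-type Hek293 cells, 800/well, 18 h at 37C, then compound with Ro20-1724 for 30 min RT. cAMP by HTRF (cAMP-d2/anti-cAMP cryptate), 1 h RT, fluorescence read. 15 concentrations, triplicates.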

[5] = qHTS assay to identify small molecule agonists of the estrogen receptor alpha (ER-alpha) signaling pathway in the presence of an antagonist - cell viability counter screen (AID 1259386);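 further: cells exposed to compounds for 22 h at 37 °C before the viability read; nearly all actives have a fitted effect of over 30% in size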; further: potency means the concentration at half of the fitted maximal effect
Outline: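 Read-out: CellTiter-Fluor fluorescence after 1hr reagent incubation, measured in the same wells as the luciferase readout. VM7Luc4E2 cells were exposed to 15 compound concentrations with 10.0nM ICI-182,780 for 22hr at 37C.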

[6] = target: Progesterone receptor (Homo sapiens) (UniProt P06401); test: qHTS assay to identify small molecule agonists of the progesterone receptor (PR) signaling pathway (AID 1346784; calls by dose curve; further: nearly all actives have a fitted effect of over 30% in size; further: potency means the concentration at half of the fitted maximal effect)
Outline: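 Agonist mode, quantitative HTS format in a HEK 293T line expressing a UAS-controlled beta-lactamase reporter; 16 hr compound exposure at 37C in 2% charcoal-stripped FBS, then LiveBLAzer B/G FRET fluorescence.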

[7] = target: Progesterone receptor (Homo sapiens) (UniProt P06401); test: qHTS assay to identify small molecule antagonists of the progesterone receptor (PR) signaling pathway (AID 1346795; active means well fitted inhibition curve with a large enough effect in the signal ratio in the repeat runs, not every such curve was filed as active; the % refers to the signal ratio; further: potency means the concentration at half of the fitted maximal effect)
Outline: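 HEK293T PR-UAS-bla reporter cells in charcoal-stripped serum (2%) received compound after a 6 hr settling period, followed by R5020 agonist at 1 nM final; 16 hr incubation preceded the FRET substrate step and fluorescence measurement.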

[8] = qHTS assay to identify small molecule antagonists of the progesterone receptor (PR) signaling pathway - cell viability counter screen (AID 1346798); further: nearly all actives have a fitted effect of over 50% in size; further: potency means the concentration at half of the fitted maximal effect
Outline: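 Same-well multiplex: after 16 hr at 37C with compound and R5020 stimulation, HEK293T cells carrying a UAS-bla reporter received LiveBLAzer substrate (2 hr RT), then CellTiter-Glo (30 min RT) for luminescent viability.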

[9] = qHTS assay to identify small molecule agonists of the progesterone receptor (PR) signaling pathway - cell viability counter screen (AID 1346799; calls by dose curve; further: nearly all actives have a fitted effect of over 45% in size; further: potency means the concentration at half of the fitted maximal effect)
Outline: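 Counter screen for cytotoxicity: compound-treated PR-UAS-bla HEK293T cells (16 hr, 37C, 5% CO2) were assayed with CellTiter-Glo, luminescence measured after 30 min at room temperature.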

[10] = qHTS assay to identify small molecule antagonists of the TGF-beta/Smad signaling pathway - cell viability counter screen (AID 1346824); further: nearly all actives have a fitted effect of over 50% in size; further: potency means the concentration at half of the fitted maximal effect
Outline: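 SBE-bla HEK 293T cells, incubated overnight, then compound plus 0.25 ng/mL TGF-beta1 (stock added) for 5 hr at 37 C. Viability was read in the same wells by CellTiter-Glo luminescence after 30 min at room temperature.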

[11] = qHTS assay to identify small molecule agonists of the TGF-beta/Smad signaling pathway - cell viability counter screen (AID 1346829); further: nearly all actives have a fitted effect of over 45% in size; further: potency means the concentration at half of the fitted maximal effect
Outline: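 SBE-bla HEK 293T cells plated overnight, compound exposure 5 hr at 37 C. Viability read in the same wells by CellTiter-Glo luminescence after 30 min at room temperature, following the beta-lactamase read.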

[12] = qHTS assay to identify small molecule agonists of the TGF-beta/Smad signaling pathway (AID 1346859; active means well fitted activation curve with a large enough effect in the signal ratio in the repeat runs, not every such curve was filed as active; the % refers to the signal ratio; further: series mostly up to about 77 µM)
Outline: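 Smad-responsive beta-lactamase reporter cells (HEK 293T) received compounds from DMSO stocks after overnight attachment, were incubated 5 hr, then treated 2 hr with FRET substrate before dual-emission fluorescence measurement (405 nm excitation).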

[13] = target: Thyrotropin-releasing hormone receptor (Homo sapiens) (UniProt P34981); test: qHTS assay to identify small molecule antagonists of the thyrotropin-releasing hormone receptor (TRHR) signaling pathway (AID 1346877; active means well fitted inhibition curve with a large enough effect in the repeat runs, not every such curve was filed as active; further: series mostly up to about 51 µM)
Outline: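 HEK293/TRHR cells, 18 h, 37 °C; Ca2+ dye 2 h; cpd 5 min RT; TRH 1 nM final; fluorescence read 3 min, 1 s intervals; 15 concs, triplicate.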

[14] = target: Thyrotropin-releasing hormone receptor (Homo sapiens) (UniProt P34981); test: qHTS assay to identify small molecule agonists of the thyrotropin-releasing hormone receptor (TRHR) signaling pathway (AID 1346891; calls by dose curve; further: potency means the concentration at half of the fitted maximal effect;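 on activation: HEK293 cells expressing TRHR with calcium dye readout; series mostly up to about 58 µM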)
Outline: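 Agonist-mode calcium mobilisation screen: TRHR-transfected HEK293 cells cultured overnight (18 h), dye-loaded for 2 h at 37 °C, exposed to compounds, and monitored by fluorescence for 3 min.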

[15] = Human pregnane X receptor (PXR) small molecule agonists, qHTS cell viability counter screen (AID 1346977); further: nearly all actives have a fitted effect of over 50% in size; further: potency means the concentration at half of the fitted maximal effect
Outline: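 Measures live-cell protease fluorescence (CellTiter-Fluor) in PXR-Luc HepG2 cells treated 24hr with compounds at 37C. Cells had 5hr to attach before pin transfer of DMSO solutions.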

[16] = Caspase-3/7 induction in HepG2 cells by small molecules, qHTS assay (AID 1346978); further: nearly all actives have a fitted effect of over 15% in size; further: potency means the concentration at half of the fitted maximal effect
Outline: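 Wild-type HepG2 cells, 2,000/well, settled 5 hr at 37 C and 5% CO2, then compound-treated for 17 hr; caspase-3/7 activity read by luminescent Caspase-Glo 3/7 after 30 min at room temperature.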

[17] = target: Thyrotropin receptor (Homo sapiens) (UniProt P16473); test: qHTS assay to identify small molecule antagonists of the thyroid stimulating hormone receptor (TSHR) signaling pathway (AID 1259385; calls by dose curve; further: nearly all actives have a fitted effect of over 20% in size; further: potency means the concentration at half of the fitted maximal effect)
Outline: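 TSHR-HEK293 cells (800/well) plated 18 h, then compounds with Ro20-1724 and TSH at 1.5 ng/mL final, 30 min at room temperature. cAMP quantified by HTRF (cAMP-d2/anti-cAMP-cryptate, 1 h); 15 concentrations in triplicate.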

Measured: Potency
On the % scale 0 is the no-effect control and ±100 the full control effect.

Chain of Estrogen receptor (Homo sapiens) (P03372 whole entry, looked up): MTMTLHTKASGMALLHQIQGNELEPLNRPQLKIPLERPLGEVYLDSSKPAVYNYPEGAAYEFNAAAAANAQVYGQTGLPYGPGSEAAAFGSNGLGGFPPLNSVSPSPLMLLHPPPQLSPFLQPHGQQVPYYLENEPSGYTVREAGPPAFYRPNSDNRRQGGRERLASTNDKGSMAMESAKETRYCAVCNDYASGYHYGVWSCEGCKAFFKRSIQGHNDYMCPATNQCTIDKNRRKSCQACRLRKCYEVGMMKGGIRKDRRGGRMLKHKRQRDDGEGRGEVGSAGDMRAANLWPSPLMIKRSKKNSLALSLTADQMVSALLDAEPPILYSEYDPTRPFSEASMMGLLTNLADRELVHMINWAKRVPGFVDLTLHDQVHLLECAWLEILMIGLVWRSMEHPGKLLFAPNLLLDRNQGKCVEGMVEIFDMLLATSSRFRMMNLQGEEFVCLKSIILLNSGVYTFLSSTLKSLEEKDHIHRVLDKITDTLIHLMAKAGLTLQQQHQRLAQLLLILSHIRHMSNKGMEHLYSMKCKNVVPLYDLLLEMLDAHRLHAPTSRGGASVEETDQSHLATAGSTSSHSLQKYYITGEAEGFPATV
Chain of Thyrotropin-releasing hormone receptor (Homo sapiens) (P34981 whole entry, looked up): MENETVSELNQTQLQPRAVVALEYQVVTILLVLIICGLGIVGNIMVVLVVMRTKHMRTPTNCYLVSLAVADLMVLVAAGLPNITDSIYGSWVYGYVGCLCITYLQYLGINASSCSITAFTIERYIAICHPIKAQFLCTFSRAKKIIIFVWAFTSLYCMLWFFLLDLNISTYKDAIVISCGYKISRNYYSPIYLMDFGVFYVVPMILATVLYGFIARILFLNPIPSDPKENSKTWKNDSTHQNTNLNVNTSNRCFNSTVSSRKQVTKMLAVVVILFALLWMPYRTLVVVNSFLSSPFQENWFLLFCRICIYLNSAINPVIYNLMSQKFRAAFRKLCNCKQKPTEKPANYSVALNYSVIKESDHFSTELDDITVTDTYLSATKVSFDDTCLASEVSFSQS
Chain of Progesterone receptor (Homo sapiens) (P06401 whole entry, looked up): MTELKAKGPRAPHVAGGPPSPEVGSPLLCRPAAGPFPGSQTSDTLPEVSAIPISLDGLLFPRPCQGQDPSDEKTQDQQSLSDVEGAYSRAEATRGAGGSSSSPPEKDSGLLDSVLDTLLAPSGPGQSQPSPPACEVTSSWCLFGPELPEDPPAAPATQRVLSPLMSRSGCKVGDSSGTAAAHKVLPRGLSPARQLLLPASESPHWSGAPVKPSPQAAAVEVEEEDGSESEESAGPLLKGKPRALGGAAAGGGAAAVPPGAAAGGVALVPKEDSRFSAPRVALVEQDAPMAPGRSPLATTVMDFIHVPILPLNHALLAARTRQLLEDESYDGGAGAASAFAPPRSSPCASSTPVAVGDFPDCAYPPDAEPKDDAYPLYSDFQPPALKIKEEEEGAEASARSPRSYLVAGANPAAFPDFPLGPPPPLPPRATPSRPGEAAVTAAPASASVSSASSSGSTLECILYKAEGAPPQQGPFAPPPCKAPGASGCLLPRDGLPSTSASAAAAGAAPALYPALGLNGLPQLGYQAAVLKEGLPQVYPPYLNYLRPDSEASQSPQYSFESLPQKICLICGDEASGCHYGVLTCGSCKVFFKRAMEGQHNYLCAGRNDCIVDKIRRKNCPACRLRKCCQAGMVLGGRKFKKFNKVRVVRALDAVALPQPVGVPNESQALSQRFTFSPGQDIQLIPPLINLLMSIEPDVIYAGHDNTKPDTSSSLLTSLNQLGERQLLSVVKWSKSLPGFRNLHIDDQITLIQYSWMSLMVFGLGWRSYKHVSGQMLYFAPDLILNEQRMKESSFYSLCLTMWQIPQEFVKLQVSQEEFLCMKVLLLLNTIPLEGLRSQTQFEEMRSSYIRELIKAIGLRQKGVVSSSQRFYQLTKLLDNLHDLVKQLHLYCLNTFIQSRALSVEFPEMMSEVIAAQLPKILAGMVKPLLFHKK
Chain of Thyrotropin receptor (Homo sapiens) (P16473 whole entry, looked up): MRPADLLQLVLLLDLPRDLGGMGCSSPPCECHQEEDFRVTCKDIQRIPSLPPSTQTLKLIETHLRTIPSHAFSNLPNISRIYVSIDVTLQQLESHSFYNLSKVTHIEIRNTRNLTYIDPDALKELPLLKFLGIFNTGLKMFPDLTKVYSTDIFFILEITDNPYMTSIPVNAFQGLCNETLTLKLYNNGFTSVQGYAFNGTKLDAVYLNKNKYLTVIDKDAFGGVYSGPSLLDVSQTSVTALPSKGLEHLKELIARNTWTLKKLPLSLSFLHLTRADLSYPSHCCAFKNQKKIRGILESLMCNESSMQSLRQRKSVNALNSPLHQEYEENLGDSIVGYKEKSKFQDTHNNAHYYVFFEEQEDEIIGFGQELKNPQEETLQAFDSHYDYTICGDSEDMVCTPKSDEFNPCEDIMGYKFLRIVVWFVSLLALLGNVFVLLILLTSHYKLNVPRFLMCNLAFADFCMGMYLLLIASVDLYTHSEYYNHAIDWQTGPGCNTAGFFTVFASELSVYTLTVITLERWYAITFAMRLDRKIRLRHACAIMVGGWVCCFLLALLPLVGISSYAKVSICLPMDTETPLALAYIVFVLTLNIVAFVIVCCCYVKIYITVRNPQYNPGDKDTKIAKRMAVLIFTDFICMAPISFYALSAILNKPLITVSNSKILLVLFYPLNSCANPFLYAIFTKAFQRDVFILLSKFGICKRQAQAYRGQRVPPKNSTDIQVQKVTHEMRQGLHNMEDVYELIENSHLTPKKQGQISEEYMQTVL

O=C/C(Cl)=C(/Cl)C(=O)O
not listed: [17]
inactive: all other assays above

O=C(O)c1cc[c]([Hg][Cl])cc1
active: [7] 15.4 µM | [15] 68.6 µM
inactive: [1] | [3] | [4] | [17] | [5] | [11] | [13] | [14]

BrC(Br)Br
active: [6] 7.7 µM
not listed: [3] | [4] | [9] | [13] | [14]
inactive: all other assays above

CCCCOCN(C(=O)CCl)c1c(CC)cccc1CC
inactive: [1] | [2] | [3] | [4] | [5] | [6] | [10] | [11] | [16]
active: [17] 61.1 µM

OC(Cc1ccccc1Cl)(Cn1cncn1)C1(Cl)CC1 (stereo not drawn)
not listed: [2] | [7] | [8] | [9] | [13] | [14] | [15]
inactive: all other assays above

N#Cc1ccc(O)cc1
not listed: [4] | [8] | [12]
inactive: all other assays above

CC(C)CCCCCOC(=O)c1ccccc1C(=O)OCCCCCC(C)C
not listed: [15] | [17]
inactive: all other assays above

CCCCCCCCCCCCCCCC[n+]1ccccc1
36.3 µM (active) and inactive: [14]
active: [1] 25.5 µM [middle of 4 runs] | [2] 29.8 µM [middle of 4 runs] | [5] 71.7 µM and 61.1 µM and 60.3 µM | [8] 50.8 µM and 61.1 µM and 60.3 µM | [9] 50.8 µM and 54.5 µM | [10] 43.6 µM [middle of 4 runs] | [11] 54.2 µM [middle of 4 runs] | [15] 30.6 µM [middle of 4 runs]
inactive: [3] | [6]

S=C=Nc1cccc2ccccc12
inactive: [1] | [3] | [4] | [11] | [12] | [13] | [14]
active: [2] 67.9 µM | [5] 60.5 µM | [7] 67.9 µM | [15] 53.9 µM

O=c1c(C2CC(c3ccc(-c4ccc(Br)cc4)cc3)Cc3ccccc32)c(O)sc2ccccc12 (stereo not drawn)
active: [1] 29.8 µM | [15] 18.8 µM
not listed: [4] | [5] | [7] | [8] | [9] | [12]
inactive: all other assays above

Nc1ccccc1C(=O)Oc1ccc2ccccc2c1
active: [3] 2.17 µM | [7] 30.6 µM
not listed: [10] | [12]
inactive: all other assays above

CN(C)C(=S)S
inactive: [1] | [5] | [10] | [11] | [12]
active: [2] 12.4 µM | [8] 15.7 µM and 17.2 µM | [15] 15.8 µM and 12.1 µM and 15.4 µM | [16] 19.7 µM and 17.2 µM
inactive and 13.7 µM (active): [9]

COc1cc(N)c(Cl)cc1C(=O)NC1CN2CCC1CC2 (stereo not drawn)
not listed: [3] | [4] | [8] | [10]
inactive: all other assays above
